# Screens from PubChem.
# KB-V1 cytotox: KB-V1 MDR subline cytotoxicity; KB-V1 MDR cells viability, CellTiter-Glo, 72 h; Potency, µM (highest dose often 46.1 µM), most hits filed as cytotoxic; actives 3.4% (n = 400,000); AID 1347076; note: nearly all actives have a fitted effect of over 60% in size
#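 Cytotoxicity toward P-gp-expressing KB-V1 cells was determined as loss of CellTiter-Glo luminescence after 72 h at 37 degrees C. Compounds were tested in quantitative HTS format across a concentration range, with curves fitted to normalized data.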
# KB-3-1 cytotox: kills parental KB-3-1 adenocarcinoma cells | KB-3-1 viability, CellTiter-Glo ATP luminescence, 72 h | AID 1347075 | actives 1.4% (n = 400,000) | Potency, µM (highest dose often 46.1 µM), usual class: cytotoxic; note: nearly all actives have a fitted effect of over 60% in size
#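 Screening of KB-3-1 cells (DMEM, 10% FBS, phenol-red free) ran from lowest to highest compound concentration; after 72 h at 37 °C viability was read luminescently and curves fitted.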
# MCF10A rerep: inducers of DNA re-replication in MCF 10A breast cells. actives 2.9% (n = 350,000). Potency, µM (highest dose often 46.1 µM), usual class: activators. MCF 10A DNA re-replication, Hoechst nuclear intensity, 48 h; note: nearly all actives have a fitted effect of over 50% in size
# IL1B secr inh: inflammasome signaling inhibition, IL-1 beta readout. AID 743279. actives 4.7% (n = 360,000). activity change, % at 57.5 µM. THP-1 LPS/ATP IL-1B secretion, AlphaLISA, 16 h; active compounds read low; in the data active = activity change below about -50%; inconclusive = mostly about -30% to -49%
#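 THP-1 cells pretreated 1 hr with compounds (up to 57.5 uM final), then stimulated with LPS (250 ng/mL final) plus ATP (1.25 mM final); secreted IL-1B measured by AlphaLISA after 16 hr, decreased signal indicating inhibition.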
# SW480 rereplic: inducers of DNA re-replication in SW480 colon cancer cells; SW480 DNA re-replication, Hoechst DNA content imaging, 48 h; Potency, µM (doses to about 46.1 µM), most hits filed as activators; actives 1.8% (n = 340,000); AID 624297; note: nearly all actives have a fitted effect of over 55% in size
#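 First, 250 cells per well were seeded. Next, compound or vehicle (23 nL) was pinned in, plates sat 48 hr at 37 C. Finally Hoechst was added for 40 min before fluorescence scanning.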
# A number is an active result; – = inactive; ? = inconclusive; · = no result shown; ! = a repeat was not active. The list is not random: actives were taken first. Their share in the collection is about 9.9%. Unless noted, calls come from the whole dose curve; as a rule, active = well fitted curve in the direction sought with a large enough effect; inconclusive = small, poorly fitted or top-dose-only effect, or another doubt; inactive = no such curve, though single readings can be large; an effect the other way counts as inactive or inconclusive.
SMILES,KB-V1 cytotox,KB-3-1 cytotox,MCF10A rerep,IL1B secr inh,SW480 rereplic
Cc1cccc(OCCSc2nnc(-c3ccoc3C)n2C)c1,18µM,–,–,–,–
COc1cc(NC(=O)c2ccc3c(c2)OCCO3)ccc1NC(=O)c1ccccc1Cl,–,–,–,-53,–
Cc1ccc(NC(=O)c2ccc(OC(F)(F)F)cc2)cc1S(=O)(=O)N(C)C,?,23µM,–,–,–
CCOc1ccccc1NC(=O)c1nc(SC(C)C)ncc1Cl,–,–,·,·,·
COc1ccc(OCc2nnc3n2N=C(c2ccccc2)CS3)cc1,–,–,·,·,·
COc1cccc(N/C(SCc2ccccc2F)=C(/C#N)C(=O)NCc2cccs2)c1,16µM,–,?,–,?
Cc1cccn2c(=O)c3cc(C(=O)NCCN4CCOCC4)c(=N)n(CCc4ccccc4)c3nc12,?,–,2.59µM,-63.4,2.59µM
Cc1cc(C)n(CCNC(=O)[C@H]2O[C@@H](n3ccc(=O)[nH]c3=O)[C@H](O)[C@@H]2O)n1,–,–,·,–,·
CCOC(=O)CSc1nc2c(sc3cccc(F)c32)c(=O)n1Cc1ccc(OC)cc1,–,–,·,·,·
CC(C)CC(COCc1ccc(Cl)cc1)N1CCN(C(=O)c2cccc(C(F)(F)F)c2)CCC1=O (centres undefined),–,–,–,–,–
FC(F)Oc1ccc(NC(=S)N2CCc3ccccc32)cc1,–,–,–,-61,–
Fc1cccc(Cc2c(-c3cccc(Cl)c3)nc3ccc(Cl)cn23)c1,–,–,·,–,·
O=C1c2cnc3nc(SCc4ccccc4)nn3c2CC2c3ccccc3CCN12 (centres undefined),–,–,2.31µM,–,4.11µM
COc1ccc2nc(NC(=O)CCc3cc(OC)c(OC)c(OC)c3)sc2c1,20.6µM,–,–,-62.7,–
CCCCn1c(Oc2ccc(C(=O)OC)cc2)nc2c1c(=O)n(C)c(=O)n2C,16µM,–,–,-73,–
NC(=O)N/N=C/c1ccc(-c2cccc(C(F)(F)F)c2)o1,–,?,4.6µM,–,–
O=C(c1ccc(NC2=NC3CS(=O)(=O)CC3S2)cc1)N1CCN(c2ccc([N+](=O)[O-])cc2)CC1 (centres undefined),–,–,–,–,–
CCN(CC)CCCN(Cc1cc2cc3c(cc2[nH]c1=O)OCO3)C(=S)Nc1ccc(OC)cc1,–,?,?,-71.4,–
Cc1ccc2nc3c(cc2c1)c(NC(=O)C(C)(C)C)nn3CC(C)C,–,–,2.9µM,–,?
Cc1cccn2c(=O)c3cc(C#N)c(=NC(=O)c4ccccc4)n(Cc4ccco4)c3nc12,?,–,2.3µM,-76!,7.3µM
COCCNS(=O)(=O)c1ccc2c3c(cccc13)C(=O)N2C,–,–,–,–,–
Cc1n[nH]c(=O)n1-c1ccc(OCc2ccccc2)cc1,–,–,–,–,–
Cc1ccc(N(Cc2ccccc2)C(=O)c2cccc(S(=O)(=O)N3CCOCC3)c2)cc1,?,–,–,–,–
Cn1cnc(S(=O)(=O)N2CCN(c3cccc(C(F)(F)F)c3)CC2)c1,–,–,–,?,–
COc1ccccc1NC(=O)C1CCCN(S(=O)(=O)c2c(C)noc2C)C1 (centres undefined),?,–,–,–,–
SMILES,KB-V1 cytotox,KB-3-1 cytotox,MCF10A rerep,IL1B secr inh,SW480 rereplic
CN1CCN(c2ccccc2NC(=O)c2ccc(-c3ccc(Cl)cc3Cl)o2)CC1,?,?,?,–,?
CC(NC(=O)/C(C#N)=C/c1ccc(Cl)c([N+](=O)[O-])c1)c1ccccc1 (centres undefined),–,–,?,-98,–
CCn1c(Sc2ccc([N+](=O)[O-])cn2)nnc1-c1ccco1,?,21µM,6.5µM,-82,–
Cc1cccc(Cn2nnc3c2C(=O)c2ccccc2C3=O)c1,6.3µM,?,–,–,?
CCOc1ccccc1CNC(=O)C1CCCN(c2nnc(C)c3c(C)n(-c4ccccc4)nc23)C1 (centres undefined),?,?,15µM,–,?
CC1(C)Cc2nc3sc4c(SCC(=O)NCc5ccco5)ncnc4c3cc2CO1,?,4.6µM,3.3µM,–,3.3µM
COc1ccccc1-c1nnc(C2CCN(S(=O)(=O)c3ccccc3[N+](=O)[O-])CC2)o1,–,–,–,–,–
CCOc1ccccc1NC(=O)Cn1ncc2c(=O)oc3ccc(C)cc3c21,?,–,·,·,·
CCOC(=O)C(C(=O)OCC)C(Nc1ccc(Br)cc1)c1ccccc1 (centres undefined),–,?,?,-70.7,?
COc1ccc(CCn2c(=N)c(C(=O)N3CCN(C)CC3)cc3c(=O)n4ccccc4nc32)cc1,–,–,9.2µM,-54,23µM
CN(C)S(=O)(=O)c1cccc(NC(=O)CNc2cccc(S(=O)(=O)N3CCCCC3)c2)c1,–,?,·,–,·
OCCNCCNCc1ccccc1OCc1ccccc1,–,–,–,?,21µM
N#CCCn1nc(-c2ccccc2)c2ccccc2c1=O,–,–,–,–,–
N#CC(=C(O)COC(=O)c1ccc2c(c1)OCCO2)c1nc2ccccc2[nH]1,–,–,?,–,?
COc1cccc(-c2cc3nc(NCCCN(C)C)n(C)c(=O)c3s2)c1,–,–,·,-63,·
O=C(N/N=C/c1ccc(-c2cccc([N+](=O)[O-])c2)o1)c1ccc([N+](=O)[O-])cc1,?,–,–,-51,?
CC(=O)c1sc(NC(=O)C2CC(=O)N(Cc3ccco3)C2)nc1-c1ccccc1 (centres undefined),–,–,–,-94.6,?
CCOC(=O)CCC(NC(=O)CCCCCCCC(=O)NC(CCC(=O)OCC)C(=O)OCC)C(=O)OCC (centres undefined),–,–,–,–,?
CN(c1nnc(NC(=O)Nc2ccc(Br)cc2)s1)C1CCCCC1,–,–,·,·,·
COC(=O)c1cccc(N(CC(=O)NC2CCCCC2)C(=O)CNC(=O)c2cccs2)c1,–,–,–,–,–
COC(=O)C1=CN(c2ccc(OC)cc2OC)C(N)=C(C#N)C1c1cccc([N+](=O)[O-])c1 (centres undefined),2.31µM,2.06µM,·,–,·
Cc1nc(/N=C(\N)NC(=O)c2ccccc2)nc2ccccc12,–,–,–,–,–
Cc1ccc(NC(=O)CSc2nc3ccccc3nc2N2CCCC2)cc1,?,18µM,–,–,–
CC(C)c1ccc2[nH]c(O)c(N=NC(=O)c3cccc(S(=O)(=O)Nc4ccccc4Cl)c3)c2c1,–,–,15µM,–,–
Cn1cccc1C(=O)Nc1nc(-c2ccccn2)cs1,?,10µM,–,–,?
Cn1c(=O)c2[nH]c(CCCCCCCCc3nc4ccccc4[nH]3)nc2n(C)c1=O,–,–,?,-60,–
C#CC(=O)CC1(CN(Cc2ccccc2)C(=O)OC(C)(C)C)CCCCC1,–,?,–,?,?
